Screening data (PubChem BioAssay)
FMDV FLuc: Primary qHTS Assay for Foot and Mouth Disease Virus Antivirals against NCGC Sytravon and CBC Compound Libraries: Firefly Luciferase Signal | FMDV antiviral cell assay, firefly luciferase signal | Potency, µM (highest dose often 57.5 µM), hits mostly inhibitors | 120,000 tested, 0.23% active | AID 1745856, 2022; also: nearly all actives have a fitted effect of over 60% in size
FMDV RLuc: Primary qHTS Assay for Foot and Mouth Disease Virus Antivirals against NCGC Sytravon and CBC Compound Libraries: Renilla Luciferase Signal; FMDV replicon cells, Renilla luciferase signal; 120,000 tested, 0.32% active; Potency, µM (doses to about 57.5 µM), actives largely listed as inhibitors; also: nearly all actives have a fitted effect of over 55% in size
Large screens that a line does not name were inactive; ! = not active in a repeat. Sampled rows, rich in hits. Any-hit rate of the full collection: about 0.45%. Calls follow the shape of the full dose curve.

O=C(Nc1nc(C23CC4CC(CC(C4)C2)C3)cs1)c1ccc(=O)[nH]c1	none
CCOC(=O)c1ccc(NCc2ccnc(N3CCOCC3)c2)nc1	FMDV FLuc inconclusive, FMDV RLuc 28µM
COc1ccc(NC(=O)c2c(NCc3cccs3)sc3c2CCCCC3)c(OC)c1	none
O=C(OCc1nnnn1-c1ccccc1)C1(c2ccccc2F)CCCC1	none
COCCn1c(=O)c2c(nc(-n3nc(C)cc3C)n2Cc2ccc(F)cc2)n(C)c1=O	none
O=C(COC(=O)CCNS(=O)(=O)c1ccccc1)Nc1ccc(F)c(Cl)c1	none
Cn1c(=O)c2c(ncn2CCC(=O)Nc2ccc(Br)cc2F)n(C)c1=O	none
O=C(NCc1ccccn1)c1ccc(C2CCCCC2)cc1	none
COc1ccc(-c2cnnn2-c2ccc(NC(=O)c3ccc(S(=O)(=O)N(C)C)cc3)cc2)cc1	FMDV FLuc inconclusive, FMDV RLuc 6.3µM
Cn1nc(CC(=O)Nc2ccc(F)cc2Cl)c2ccccc2c1=O	FMDV FLuc inconclusive, FMDV RLuc 7.08µM
COc1ccc(-c2nsc(NC(=O)COc3ccccc3OC)n2)cc1	none
O=C(COc1ccccc1)Nc1ccc(S(=O)(=O)N(Cc2ccccc2)c2ccccc2)cc1	none
Cc1occc1-c1nnc(SCc2cc(-c3cccs3)on2)o1	none
CC(=O)Nc1sc2c(c1SC#N)CCCC2	FMDV RLuc inconclusive
COC(=O)c1ccc(COc2ccc3c(-c4ccc(F)cc4)noc3c2)cc1	none
Brc1ccc(CN2CCc3nc(N4CCN(c5ncccn5)CC4)ncc3C2)cc1	FMDV RLuc inconclusive
Cc1ccc(Cl)cc1-n1ncc2c(NC3CCCCCC3)ncnc21	FMDV FLuc inconclusive, FMDV RLuc 25µM!
CCc1ccc2oc(C(=O)NCCc3ccc(OC)c(OC)c3)cc(=O)c2c1	FMDV FLuc 35.5µM, FMDV RLuc inconclusive
CCC1CCc2c(sc(NC(=O)COCC(=O)O)c2C(=O)Nc2ccccc2C)C1 (stereo unspecified)	none
CC(C)N(Cc1ccccc1)C(=O)c1cc2ccc3cccnc3c2[nH]1	FMDV FLuc 25µM, FMDV RLuc 8.9µM
COc1cccc(CNC(=O)c2nc(-c3ccccc3)oc2C)c1	none
O=[N+]([O-])c1cccc(CON=C2CCC3(CC2)OCCO3)c1	FMDV FLuc 2µM
Cc1nc2cc(NC(=O)c3ccc(C(C)(C)C)cc3)ccc2o1	FMDV FLuc 7.94µM, FMDV RLuc 4.47µM
COc1ccc(NC(=O)c2nc(S(=O)(=O)Cc3ccc(C)cc3)ncc2Cl)cc1	none
COc1ccc(NC(=O)c2ccc(Cl)cc2)c2cccnc12	none
Cc1ccc(-c2nc(CN3CCCC3c3cc(C)no3)co2)cc1 (stereo unspecified)	none
CC(=O)c1c(C)[nH]c(C(=O)CSc2ccc(Br)cc2)c1C	none
Brc1ccc(-c2csc3ncnc(Sc4nnc(C5CC5)o4)c23)cc1	FMDV FLuc 25.1µM, FMDV RLuc inconclusive
O=C(Nc1cccnc1)c1ccc(SC(F)(F)F)cc1	none
CC(=O)c1c(C)[nH]c(C(=O)C(C)Sc2ccccc2Br)c1C (stereo unspecified)	FMDV FLuc 25µM
COc1ccc(COC(=O)C2=C(C)NC3=C(C(=O)CCC3)C2c2ccccc2C(F)(F)F)cc1 (stereo unspecified)	none
CS(=O)(=O)N1CCc2cc(C(=O)Nc3ccc(C(F)(F)F)cc3)ccc21	FMDV FLuc inconclusive, FMDV RLuc 31.6µM
CCc1nn2c(=O)cc(CNc3ccc4c(c3)OCCCO4)nc2s1	FMDV FLuc 4.5µM
COC(CNC(=O)CS(=O)Cc1nc(-c2ccccc2C)oc1C)OC (stereo unspecified)	none
CC1COCCN1C(=O)Cn1cnc2sccc2c1=O (stereo unspecified)	none
CCCCS(=O)(=O)c1oc(-c2cccs2)nc1S(=O)(=O)c1ccc(F)cc1	FMDV FLuc 28µM
COc1ccccc1CNC(=O)c1c(O)nc2c(C)cccn2c1=O	FMDV FLuc inconclusive, FMDV RLuc 35µM
Cc1cccc(C(=O)NCCC(=O)N2CCCCCC2)c1	none
COc1ccccc1NC(=O)Cc1nn(C)c(=O)c2ccccc12	FMDV FLuc 10µM, FMDV RLuc 10µM
O=C1CSC(c2ccc(Cl)cc2)c2cn[nH]c2N1 (stereo unspecified)	none
Cn1c(=O)c2c(nc(N(CCO)CCO)n2Cc2ccccc2)n(C)c1=O	none
Cc1ccc(-n2ncc3c(NC4CCCCCC4)ncnc32)cc1Cl	none
O=C(COc1ccc2c(-c3ccc(F)cc3)noc2c1)OCc1ccccc1	FMDV FLuc 2.8µM
COc1ccc(CCNc2ncnc3onc(C)c23)c(OC)c1	FMDV FLuc inconclusive, FMDV RLuc 0.89µM
